According to PubChem BioAssay AID1159580 (chemical genetic matrix, 2015):
The whole screen tested about 5,500 compounds, of which about 2,000 (36%) were called active. Not shown: some 18% with an inconclusive outcome. Cut-off read from the data, not from the text of the source: active = normalized growth mostly below about 0.91 (no sharp cut-off); inconclusive = no clear call, values can overlap the other calls; inactive = mostly above about 0.92. This is one part of the list.

Test: chemical genetic growth profiling, strain panel (AID 1159580);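 note: tested at 20 µM; growth read once vehicle control cultures reached saturation at 30 °C; 1 = growth at the plate median or of vehicle wells; lower values mean less growth of the strain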
Details: growth OD
[1] = S. cerevisiae deletion strains, locus YDL101C, strain DUN1, active compounds read low
[2] = S. cerevisiae deletion strains, locus YHR030C, strain SLT2, active compounds read low
[3] = S. cerevisiae deletion strains, locus YAR019C, strain CDC15, active compounds read low
[4] = S. cerevisiae deletion strains, locus YBL105C, strain PKC1, active compounds read low
[5] = S. cerevisiae deletion strains, locus YBR135W, strain CKS1, active compounds read low
[6] = S. cerevisiae deletion strains, locus YBR136W, strain MEC1, active compounds read low
[7] = S. cerevisiae deletion strains, locus YBR160W, strain CDC28, active compounds read low
[8] = S. cerevisiae deletion strains, locus YDL017W, strain CDC7, active compounds read low
[9] = S. cerevisiae deletion strains, locus YDL028C, strain MPS1, active compounds read low
[10] = S. cerevisiae deletion strains, locus YDL108W, strain KIN28, active compounds read low
[11] = S. cerevisiae deletion strains, locus YDL132W, strain cdc53, active compounds read low
[12] = S. cerevisiae deletion strains, locus YDL214C, strain PRR2, active compounds read low
[13] = S. cerevisiae deletion strains, locus YDR052C, strain DBF4, active compounds read low
[14] = S. cerevisiae deletion strains, locus YDR054C, strain cdc34, active compounds read low
[15] = S. cerevisiae deletion strains, locus YDR226W, strain ADK1, active compounds read low
[16] = S. cerevisiae deletion strains, locus YDR477W, strain SNF1, active compounds read low
[17] = S. cerevisiae deletion strains, locus YER123W, strain YCK3, active compounds read low
[18] = S. cerevisiae deletion strains, locus YER133W, strain GLC7, active compounds read low
[19] = S. cerevisiae deletion strains, locus YFL009W, strain cdc4, active compounds read low
[20] = S. cerevisiae deletion strains, locus YFL029C, strain CAK1, active compounds read low
[21] = S. cerevisiae deletion strains, locus YFR003C, strain YPI1, active compounds read low
[22] = S. cerevisiae deletion strains, locus YFR019W, strain FAB1, active compounds read low
[23] = S. cerevisiae deletion strains, locus YFR028C, strain CDC14, active compounds read low
[24] = S. cerevisiae deletion strains, locus YGR040W, strain KSS1, active compounds read low
[25] = S. cerevisiae deletion strains, locus YGR052W, strain FMP48, active compounds read low
[26] = S. cerevisiae deletion strains, locus YGR092W, strain DBF2, active compounds read low
[27] = S. cerevisiae deletion strains, locus YHR079C, strain IRE1, active compounds read low
[28] = S. cerevisiae deletion strains, locus YHR082C, strain KSP1, active compounds read low
[29] = S. cerevisiae deletion strains, locus YHR205W, strain SCH9, active compounds read low
[30] = S. cerevisiae deletion strains, locus YIL147C, strain SLN1, active compounds read low
[31] = S. cerevisiae deletion strains, locus YJL095W, strain BCK1, active compounds read low
[32] = S. cerevisiae deletion strains, locus YJL128C, strain PBS2, active compounds read low
[33] = S. cerevisiae deletion strains, locus YJL157C, strain FAR1, active compounds read low
[34] = S. cerevisiae deletion strains, locus YJR016C, strain ILV3, active compounds read low
[35] = S. cerevisiae deletion strains, locus YJR066W, strain TOR1 (second series), active compounds read low
[36] = S. cerevisiae deletion strains, locus YJR066W, strain TOR1, active compounds read low
[37] = S. cerevisiae deletion strains, locus YKL048C, strain ELM1, active compounds read low
[38] = S. cerevisiae deletion strains, locus YKL067W, strain YNK1, active compounds read low
[39] = S. cerevisiae deletion strains, locus YKL101W, strain HSL1, active compounds read low
[40] = S. cerevisiae deletion strains, locus YKL193C, strain SDS22, active compounds read low
[41] = S. cerevisiae deletion strains, locus YKL203C, strain TOR2, active compounds read low
[42] = S. cerevisiae deletion strains, locus YLR113W, strain HOG1, active compounds read low
[43] = S. cerevisiae deletion strains, locus YLR133W, strain CKI1, active compounds read low
[44] = S. cerevisiae deletion strains, locus YLR403W, strain SFP1, active compounds read low
[45] = S. cerevisiae deletion strains, locus YML070W, strain DAK1, active compounds read low
[46] = S. cerevisiae deletion strains, locus YMR001C, strain CDC5, active compounds read low
[47] = S. cerevisiae deletion strains, locus YMR205C, strain PFK2 (second series), active compounds read low
[48] = S. cerevisiae deletion strains, locus YMR277W, strain FCP1, active compounds read low
[49] = S. cerevisiae deletion strains, locus YNL006W, strain LST8, active compounds read low
[50] = S. cerevisiae deletion strains, locus YNL020C, strain ARK1, active compounds read low
[51] = S. cerevisiae deletion strains, locus YNL161W, strain CBK1, active compounds read low
[52] = S. cerevisiae deletion strains, locus YNL183C, strain NPR1, active compounds read low
[53] = S. cerevisiae deletion strains, locus YNL207W, strain RIO2, active compounds read low
[54] = S. cerevisiae deletion strains, locus YNL222W, strain SSU72, active compounds read low
[55] = S. cerevisiae deletion strains, locus YNL307C, strain MCK1 (second series), active compounds read low
[56] = S. cerevisiae deletion strains, locus YOL078W, strain AVO1, active compounds read low
[57] = S. cerevisiae deletion strains, locus YOL136C, strain PFK27, active compounds read low
[58] = S. cerevisiae deletion strains, locus YOR061W, strain CKA2, active compounds read low
[59] = S. cerevisiae deletion strains, locus YOR119C, strain RIO1, active compounds read low
[60] = S. cerevisiae deletion strains, locus YOR231W, strain MKK1, active compounds read low
[61] = S. cerevisiae deletion strains, locus YOR329C, strain SCD5, active compounds read low
[62] = S. cerevisiae deletion strains, locus YPL031C, strain PHO85, active compounds read low
[63] = S. cerevisiae deletion strains, locus YPL153C, strain RAD53, active compounds read low
[64] = S. cerevisiae deletion strains, locus YPL204W, strain HRR25, active compounds read low
[65] = S. cerevisiae deletion strains, locus YPL209C, strain IPL1, active compounds read low
[66] = S. cerevisiae deletion strains, locus YPL256C, strain CLN2, active compounds read low
[67] = S. cerevisiae deletion strains, locus YPR025C, strain CCL1, active compounds read low
[68] = S. cerevisiae deletion strains, locus YPR106W, strain ISR1, active compounds read low
[69] = S. cerevisiae deletion strains, locus YPR111W, strain DBF20, active compounds read low
[70] = S. cerevisiae deletion strains, strain NNK1, active compounds read low
[71] = S. cerevisiae deletion strains, strain TSCII, active compounds read low

Measured: normalized growth

Clc1cccc(Cl)c1CSC1=NCCCN1C1CCCCC1
inactive: S. cerevisiae deletion strains, locus YAL013W, strain DEP1, active compounds read low 0.999 | S. cerevisiae deletion strains, locus YBR229C, strain ROT2, active compounds read low 1 | [1] 1 | S. cerevisiae deletion strains, locus YDR150W, strain NUM1, active compounds read low 0.993 | S. cerevisiae deletion strains, locus YEL061C, strain CIN8, active compounds read low 0.973 | S. cerevisiae deletion strains, locus YGR078C, strain PAC10, active compounds read low 1 | S. cerevisiae deletion strains, locus YGR229C, strain SMI1, active compounds read low 1 | [2] 0.967 | S. cerevisiae deletion strains, locus YHR087W, strain rtc3, active compounds read low 1.01 | S. cerevisiae deletion strains, locus YJL187C, strain SWE1, active compounds read low 1.01 | S. cerevisiae deletion strains, locus YJR043C, strain POL32, active compounds read low 1 | S. cerevisiae deletion strains, locus YJR075W, strain HOC1, active compounds read low 1.03 | S. cerevisiae deletion strains, locus YLR039C, strain RIC1, active compounds read low 1 | S. cerevisiae deletion strains, locus YLR058C, strain SHM2 (second series), active compounds read low 0.993 | S. cerevisiae deletion strains, locus YLR085C, strain ARP6, active compounds read low 0.987 | S. cerevisiae deletion strains, locus YLR262C, strain YPT6, active compounds read low 1.01 | S. cerevisiae deletion strains, locus YML094W, strain GIM5, active compounds read low 0.988 | S. cerevisiae deletion strains, locus YMR219W, strain ESC1, active compounds read low 0.994 | S. cerevisiae deletion strains, locus YMR263W, strain SAP30, active compounds read low 1.01 | S. cerevisiae deletion strains, locus YNL153C, strain GIM3, active compounds read low 0.985 | S. cerevisiae deletion strains, locus YNL298W, strain CLA4 (second series), active compounds read low 0.998 | S. cerevisiae deletion strains, locus YNL322C, strain KRE1, active compounds read low 1 | S. cerevisiae deletion strains, locus YNR030W, strain Alg12, active compounds read low 0.975 | S. cerevisiae deletion strains, locus YOL006C, strain TOP1, active compounds read low 0.986 | S. cerevisiae deletion strains, locus YPL055C, strain LGE1, active compounds read low 1.05 | S. cerevisiae deletion strains, locus YPL241C, strain CIN2, active compounds read low 0.992 | S. cerevisiae deletion strains, locus YPR135W, strain CTF4, active compounds read low 1.09 | S. cerevisiae strains, strain wild type, active compounds read low 1

Nc1ccccc1SCc1c(Cl)cccc1Cl
active: [2] 0.695 | [42] 0.696
inactive: [3] 0.949 | [4] 0.947 | [5] 0.957 | [6] 0.945 | [7] 0.953 | [8] 0.952 | [9] 0.947 | [1] 0.953 | [10] 0.954 | [11] 0.94 | [12] 0.889 | [13] 0.962 | [14] 0.943 | [15] 0.969 | [16] 0.859 | [17] 0.795 | [18] 0.821 | [19] 0.946 | [20] 0.949 | [21] 0.944 | [22] 0.841 | [23] 0.948 | [24] 0.853 | [25] 0.787 | [26] 0.775 | [27] 0.843 | [28] 0.835 | [29] 0.68 | [30] 0.952 | [31] 0.617 | [32] 0.914 | [33] 0.885 | [34] 0.956 | [35] 0.813 | [36] 0.767 | [37] 0.939 | [38] 0.87 | [39] 0.87 | [40] 0.952 | [41] 0.907 | [43] 0.91 | [44] 0.795 | [45] 0.831 | [46] 0.945 | [47] 0.885 | [48] 0.951 | [49] 0.959 | [50] 0.891 | [51] 0.955 | [52] 0.79 | [53] 0.948 | [54] 0.951 | [55] 0.825 | [56] 0.943 | [57] 0.853 | [58] 0.843 | [59] 0.905 | [60] 0.751 | [61] 0.95 | [62] 0.841 | [63] 0.85 | [64] 0.857 | [65] 0.949 | [66] 0.917 | [67] 0.95 | [68] 0.95 | [69] 0.935 | [70] 0.944 | [71] 0.952

N#CC(C#N)=C(SCc1c(Cl)cccc1Cl)SCc1c(Cl)cccc1Cl
inactive: [3] 0.997 | [4] 0.981 | [5] 0.992 | [6] 0.988 | [7] 0.996 | [8] 0.989 | [9] 0.993 | [1] 0.988 | [10] 0.989 | [11] 0.984 | [12] 0.996 | [13] 0.99 | [14] 0.977 | [15] 0.981 | [16] 0.993 | [17] 0.999 | [18] 0.995 | [19] 0.981 | [20] 0.986 | [21] 0.99 | [22] 0.979 | [23] 0.993 | [24] 0.993 | [25] 1.03 | [26] 0.982 | [2] 0.925 | [27] 0.93 | [28] 1.11 | [29] 0.859 | [30] 0.992 | [31] 0.969 | [32] 0.993 | [33] 0.989 | [34] 0.991 | [35] 1 | [36] 1.09 | [37] 0.954 | [38] 0.995 | [39] 0.981 | [40] 0.987 | [41] 1.08 | [42] 0.95 | [43] 0.991 | [44] 0.937 | [45] 0.998 | [46] 0.985 | [47] 0.996 | [48] 0.994 | [49] 0.997 | [50] 0.987 | [51] 0.983 | [52] 1.1 | [53] 0.987 | [54] 0.987 | [55] 0.989 | [56] 0.993 | [57] 0.988 | [58] 0.995 | [59] 1.08 | [60] 1.01 | [61] 0.986 | [62] 0.989 | [63] 1.01 | [64] 1 | [65] 0.987 | [66] 0.946 | [67] 0.996 | [68] 0.998 | [69] 0.988 | [70] 0.996 | [71] 0.993
